Shown are actives, neighbours in structure and some others; about 11% of the full set was active somewhere.
L3MBTL1 inh = qHTS Assay for the Inhibitors of L3MBTL1; Lethal(3)malignant brain tumor-like protein 1 (Homo sapiens), Q9Y468; AlphaScreen L3MBTL1–H3K9me1 peptide binding; Potency, µM (doses to about 57.1 µM), inactives show top-dose activity, negative = inhibition, most hits filed as inhibitors; 230,000 tested, 0.66% active; AID 485360, 2010; further: potency means the concentration at half of the fitted maximal effect; on the % scale 0 is the no-effect control and ±100 the full control effect; nearly all actives have a fitted effect of over 60% in size
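Read-out is AlphaScreen signal from streptavidin donor and nickel chelate acceptor beads (10 ug/mL final each) bridging L3MBTL1 (50 nM) and biotinylated K9-monomethylated H3(1-15) peptide (75 nM), after 30 min compound exposure at room temperature.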
BAZ2B block = qHTS Assay for Inhibitors of BAZ2B | Potency, µM (highest dose often 114 µM), for inactives: at the highest dose activity change, negative = inhibition, actives largely listed as inhibitors | AlphaScreen BAZ2B-H3K14Ac peptide displacement | 360,000 tested, 4.4% active | AID 504333, 2011 | Bromodomain adjacent to zinc finger domain protein 2B (Homo sapiens), Q9UIF8; further: potency means the concentration at half of the fitted maximal effect; on the % scale 0 is the no-effect control and ±100 the full control effect; nearly all actives have a fitted effect of over 60% in size
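Compounds, titrated to a top concentration of 110 uM, were incubated 30 min at room temperature with preformed BAZ2B/acetyl-K14 H3 peptide complex (50 nM each). Proximity signal was measured by AlphaScreen after 20 min with beads.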
JMJD2A Tudor = qHTS Assay for Inhibitors of JMJD2A-Tudor Domain. Lysine-specific demethylase 4A (Homo sapiens), O75164. AlphaScreen JMJD2A-Tudor / H3K4me3 peptide binding. Potency, µM (highest dose often 114 µM), inactives show at the top dose activity change, negative = inhibition, most hits filed as inhibitors. 390,000 tested, 4.4% active. AID 504339, 2011; further: potency means the concentration at half of the fitted maximal effect; on the % scale 0 is the no-effect control and ±100 the full control effect; nearly all actives have a fitted effect of over 50% in size
G9a block = qHTS Assay for Inhibitors of Histone Lysine Methyltransferase G9a; AID 504332, 2011; Histone-lysine N-methyltransferase EHMT2 (Homo sapiens), Q96KQ7; G9a H3K9 monomethylation, AlphaScreen, 2 h; 350,000 tested, 8.8% active; Potency, µM (highest dose often 102 µM), for the others: top-dose activity, negative = inhibition, hits mostly inhibitors; further: potency means the concentration at half of the fitted maximal effect; on the % scale 0 is the no-effect control and ±100 the full control effect; nearly all actives have a fitted effect of over 75% in size
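Signal arises when biotinylated H3K9 peptide, once monomethylated, bridges streptavidin donor and antibody-captured acceptor beads. Enzyme at 20 nM was preincubated 15 min with test compounds; peptide 500 nM and SAM 20 uM then reacted for 2 h.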
PI5P4Ka inh = qHTS for Inhibitors of phosphatidylinositol 5-phosphate 4-kinase (PI5P4K). PI5P4Kalpha enzyme, ADP-Glo luminescence, 60 min; hits give low values. 330,000 tested, 1.2% active. max response, %. AID 652105, 2013. Phosphatidylinositol 5-phosphate 4-kinase type-2 alpha (Homo sapiens), P48426; active means max response of -50% or lower; inconclusive means between -30% and -50%; inactive means -30% or higher; further: value at the top dose of about 77 µM; on the % scale 0 is the no-effect control and ±100 the full control effect
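qHTS, 1536-well: enzyme/substrate mix, compound by pin tool, 5 microM ATP final; RT 60 min; ADP-Glo reagents 1 (45 min) then 2 (30 min); luminescence.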
HP1b chromo inh = HTS for Inhibitors of HP1-beta Chromodomain Interactions with Methylated Histone Tails. Chromobox protein homolog 1 (Homo sapiens), P83916. AlphaScreen HP1-beta / biotin-H3K9me3 peptide binding. Potency, µM (doses to about 114 µM), for inactives: at the top dose activity change, negative = inhibition, most hits filed as inhibitors. 390,000 tested, 0.56% active; further: potency means the concentration at half of the fitted maximal effect; nearly all actives have a fitted effect of over 70% in size
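HP1-beta protein (50 nM final) preincubated 30 min at room temperature with biotinylated H3(1-18)K9me3 peptide (50 nM) in PBS pH 7.4, 0.01% Tween-20, then compound added for 30 min. AlphaScreen streptavidin donor/nickel chelate acceptor beads (10 ug/mL final), 30 min dark, luminescence read.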
Active calls of the source: *; [ ] = another dose, or the depositor's remark. Unless noted, the call rests on the fitted dose curve; in most records, active means well fitted inhibition curve with a large enough effect; inconclusive means small, poorly fitted or top-dose-only effect; inactive means no such curve, though single readings can be large or run the other way.

How did CCn1c(=O)c2sccc2n2c(CCC(=O)Nc3ccc(F)cc3)nnc12 do in these assays?
BAZ2B block: -0.4%; JMJD2A Tudor: -14.7%; G9a block: 2.7%[59 µM]; HP1b chromo inh: 14.8%

Results for CC(=O)c1cccc(OCc2cc(C(=O)N(C)Cc3ccc(C)o3)no2)c1 ?
BAZ2B block: -24.0%; JMJD2A Tudor: 79.4µM*; PI5P4Ka inh: -19.4; HP1b chromo inh: inconclusive

What do the screens show for `CN1/C(=C\C(=O)c2cccnc2)Sc2ccccc21`?
L3MBTL1 inh: 10.9%; BAZ2B block: -1.8%; JMJD2A Tudor: 2.7%; G9a block: 28.2µM*; PI5P4Ka inh: -0.6; HP1b chromo inh: 48.5%

Results for Cc1ccc(S(=O)(=O)c2nc(-c3ccco3)oc2SCC(C)C)cc1 ?
BAZ2B block: -1.0%; JMJD2A Tudor: -1.4%; G9a block: inconclusive; HP1b chromo inh: 40.8%

Results for COc1ccccc1CNC(=O)c1cn(C)c2ccc(S(=O)(=O)N3CCC(C)CC3)cc2c1=O ?
JMJD2A Tudor: -13.3%; G9a block: inconclusive; HP1b chromo inh: 27.2%

What do the screens show for `Cc1cccc2nc(CSc3nncn3-c3ccccc3)cn12`?
L3MBTL1 inh: 0.5%; BAZ2B block: -9.1%; JMJD2A Tudor: -14.6%; G9a block: 39.8µM*; PI5P4Ka inh: -2.5; HP1b chromo inh: 34.2%

What do the screens show for `COc1cc(OC)cc(-c2n[nH]c(=S)n2-c2ccc3c(c2)OCO3)c1`?
L3MBTL1 inh: 7.8%; BAZ2B block: -11.0%; JMJD2A Tudor: 20µM*; G9a block: 1.78µM*; PI5P4Ka inh: 2.1; HP1b chromo inh: -2.8%

What do the screens show for `O=[N+]([O-])c1ccc(O)c(/C=N/n2c(-c3ccccc3)n[nH]c2=S)c1`?
L3MBTL1 inh: 1.2%[2.29 µM]; BAZ2B block: -9.5%; JMJD2A Tudor: 5.62µM*; G9a block: -13.6%[0.501 µM]; PI5P4Ka inh: -27.6; HP1b chromo inh: 12.2%

What do the screens show for `COc1ccc(N=Nc2cnc(C)nc2-c2ccccc2)cc1`?
L3MBTL1 inh: -16.2%; BAZ2B block: 20µM*; JMJD2A Tudor: 39.8µM*; G9a block: 14.1µM*; PI5P4Ka inh: 15.9; HP1b chromo inh: -66.4%

What do the screens show for `O=C(COc1ccc2c(c1)CCC2)N1CCc2ccccc21`?
L3MBTL1 inh: 12.8%; BAZ2B block: 1.1%; JMJD2A Tudor: 39.8µM*; G9a block: -3.1%[59 µM]; PI5P4Ka inh: inconclusive; HP1b chromo inh: inconclusive

How did O=Cc1nc(-c2ccccc2Cl)n2ccccc12 do in these assays?
L3MBTL1 inh: 3.5%; BAZ2B block: -5.6%; JMJD2A Tudor: -6.6%; G9a block: 0.8%[59 µM]; HP1b chromo inh: 11.6%

Results for CCn1nnc2cc(C(=O)Nc3ccc(C)c(Cl)c3)ccc21 ?
BAZ2B block: -10.7%; JMJD2A Tudor: -14.3%; G9a block: -14.3%[59 µM]; HP1b chromo inh: 33.1%

How did O=C(CC1Oc2ccccc2NC1=O)NCCc1ccccc1 (stereo not given) do in these assays?
BAZ2B block: 41.1%; JMJD2A Tudor: inconclusive; G9a block: -13.0%; PI5P4Ka inh: 3.3; HP1b chromo inh: 7.9%

How did Cc1ccc(S(=O)(=O)NN2Cc3ccccc3C2=N)cc1 do in these assays?
L3MBTL1 inh: 7.8%; JMJD2A Tudor: -12.0%; G9a block: 15.8µM*; PI5P4Ka inh: -0.7; HP1b chromo inh: 34.7%

Compound activity from PubChem BioAssay.
